TDP1 inh – blocks human tyrosyl-DNA phosphodiesterase 1; Potency, µM (top dose mostly 130 µM), inactives show top-dose activity change, negative = inhibition, hits mostly inhibitors; recombinant TDP1, AlphaScreen DNA substrate cleavage; 0.28% of 350,000 active; also: nearly all actives have a fitted effect of over 40% in size
Target sequence (Q9NUW8 whole entry, looked up): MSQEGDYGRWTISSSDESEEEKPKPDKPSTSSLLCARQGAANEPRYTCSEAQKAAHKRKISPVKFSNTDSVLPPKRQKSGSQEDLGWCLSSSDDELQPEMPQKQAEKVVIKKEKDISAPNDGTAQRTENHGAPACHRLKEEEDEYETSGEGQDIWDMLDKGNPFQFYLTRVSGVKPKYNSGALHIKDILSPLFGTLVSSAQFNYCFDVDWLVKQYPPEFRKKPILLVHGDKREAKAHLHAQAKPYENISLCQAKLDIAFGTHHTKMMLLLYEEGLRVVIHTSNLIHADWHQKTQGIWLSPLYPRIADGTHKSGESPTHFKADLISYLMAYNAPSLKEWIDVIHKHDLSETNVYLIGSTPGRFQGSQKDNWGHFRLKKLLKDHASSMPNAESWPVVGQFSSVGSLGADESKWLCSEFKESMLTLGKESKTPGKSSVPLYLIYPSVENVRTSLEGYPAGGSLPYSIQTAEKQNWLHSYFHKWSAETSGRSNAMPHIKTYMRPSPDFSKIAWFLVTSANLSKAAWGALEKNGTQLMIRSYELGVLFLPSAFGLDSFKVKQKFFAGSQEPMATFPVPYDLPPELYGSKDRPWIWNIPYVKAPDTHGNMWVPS
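Enzyme-compound mixtures sat 15 min at room temperature, followed by a 5 min reaction with 15 nM final substrate and 10 min with AlphaScreen beads. Recombinant human Tdp1 was used at 1 nM final.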
VDR inhibitor – blocks the human vitamin D receptor | P11473 | VDR-SRC2-3 peptide fluorescence polarization, 2 h | Potency, µM, without a hit: max response, negative = inhibition, hits mostly inhibitors | 0.93% of 400,000 active
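FP read-out; VDR + SRC2-3 coactivator peptide; 23 nl compound by pintool; 2 h RT incubation; reagents held at 4 deg C, protected from light.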
TDP1 cell noCPT – qHTS for Inhibitors of human tyrosyl-DNA phosphodiesterase 1 (TDP1): qHTS in cells in absence of CPT | 15% of 420,000 active | Potency, µM (titrated, usually from 46.2 µM), for inactives: at the highest dose activity change, negative = growth inhibition, actives largely listed as inhibitors | DT40 Tdp1-/- hTDP1 cells, no CPT, ATP luminescence, 48 h; also: nearly all actives have a fitted effect of over 55% in size
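Stably hTDP1-transfected Tdp1-null chicken DT40 cells were treated with library compounds minus camptothecin and grown for at least 48 hr at 37 °C, after which cellular ATP was quantified by luminescence.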
PLK1 PBD inh – blocks phosphopeptide binding to human PLK1 polo-box domain. Plk1 PBD binding of FITC phosphopeptide, fluorescence polarization. 2.8% of 360,000 active. AID 720504. P53350. Potency, µM, for the others: max response, negative = inhibition, most hits filed as inhibitors; also: series mostly up to about 57 µM; nearly all actives have a fitted effect of over 65% in size
TDP1 cell CPT – DT40-hTDP1 cell growth loss with CPT. chicken DT40 Tdp1-/-;hTDP1 cells + 20 nM CPT, ATP luminescence, 48 h. 12% of 420,000 active. Potency, µM (top dose mostly 46.2 µM), for the others: at the top dose activity change, negative = growth inhibition, usual class: inhibitors. AID 686979; also: nearly all actives have a fitted effect of over 55% in size
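Chicken DT40 Tdp1-/- cells complemented with human TDP1, 400 cells/well, exposed to compounds plus 20 nM camptothecin for at least 48 h at 37 C; viability read as ATP content by CellTiter-Glo luminescence.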
KAT2A inh – GCN5L2 (KAT2A) acetyltransferase inhibition; Q92830; GCN5L2 HAT assay, ThioGlo1 CoA-SH fluorescence; Potency, µM (titrated, usually from 58.9 µM), for inactives: at the top dose activity change, negative = inhibition, usual class: inhibitors; 0.21% of 390,000 active
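ThioGlo1-coupled HAT assay: 20nM GCN5L2, 70uM acetyl-CoA, 75uM H3(1-25) peptide, pH 7.5. Fluorescence read at 340/540nm at start and after 20 min at room temperature.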
TbPYK confirm – confirmation of Trypanosoma brucei pyruvate kinase inhibitors. shares compounds with PLK1 PBD inh. recombinant TbPYK, Kinase-Glo ATP luminescence. Potency, µM (highest dose often 76.9 µM), without a hit: at the top dose activity change, negative = inhibition, actives largely listed as inhibitors. 67% of 890 active. AID 720569; also: nearly all actives have a fitted effect of over 70% in size
TbPYK ADP-Glo – inhibits T. brucei pyruvate kinase in orthogonal ADP-Glo assay | shares compounds with PLK1 PBD inh | 62% of 890 active | Potency, µM (top dose mostly 76.9 µM), inactives show at the top dose activity change, negative = inhibition, usual class: inhibitors | recombinant TbPYK, ADP-Glo luminescence, 60 min | AID 720584; also: nearly all actives have a fitted effect of over 75% in size
An asterisk follows results filed as active; ? = inconclusive; / = no result shown; ! = not active in a repeat; [ ] = dose if it differs, or a comment. Hits are enriched below; roughly 18% of the tested compounds scored in any of these assays. Calls follow the shape of the dose curve; as a rule, active = well fitted curve in the direction sought with a large enough effect; inconclusive = small, poorly fitted or top-dose-only effect, or another doubt; inactive = no such curve, though single readings can be large; an effect the other way counts as inactive or inconclusive. % is scaled to controls: 0 for no effect and ±100 for the full control effect; potency is read from the fitted curve at half-maximal effect.

SMILES	TDP1 inh	VDR inhibitor	TDP1 cell noCPT	PLK1 PBD inh	TDP1 cell CPT	KAT2A inh	TbPYK confirm	TbPYK ADP-Glo
O=C1C(=Cc2ccccc2O)SC(=S)N1CCCN1CCOCC1	/	/	9.2µM*	2.7µM*	?	/	4µM*	3.2µM*
Cc1nc(N2CCCC2)c2c(C(=O)N3CCN(c4cccc(Cl)c4)CC3)c(C)oc2n1	0%	8%	?	/	?	-14%	/	/
Fc1cccc(Cc2c(-c3ccco3)nc3ccc(Cl)cn23)c1	/	/	?	24µM*	?	/	-28%	?
CN(C)c1ccc(Cc2cc3c(O)ccc(O)c3cc(Cc3ccc(N(C)C)cc3)c2=O)cc1	/	45µM*	4.1µM*	0.95µM*	3.7µM*	/	3.5µM*	3.5µM*
Clc1ccc2nc(-c3ccco3)c(Cc3ccccc3)n2c1	/	/	?	?	16µM*	/	?	35µM*
C[C@@H]1CCCCO[C@H](CN(C)C(=O)C2CCCCC2)[C@@H](C)CN([C@H](C)CO)C(=O)c2cc(N(C)C)ccc2O1	/	/	?	?	?	/	28µM*	?
CC1=C(C(=O)Nc2ccccc2)C(c2cccs2)n2nc(SCc3ccccc3)nc2N1 (stereo unspecified)	3%	-16%	?	/	-19%	-1%	/	/
CN(C)C(=O)c1cc(C(=O)c2ccc(C(F)(F)F)cc2)c[nH]1	/	-24%	?	-13%	-26%	-1%	/	/
COc1ccc(N2C(=O)/C(=C/N(C)C)NC2=S)cc1	/	9%	3%	-7%	4%	-8%	5.6µM*	13µM*
O=C1CCCN1CCCN1CC(C(=O)N(CCO)Cc2ccccc2)CCC1=O (stereo unspecified)	3%	0%	10%	0%	2%	1%	/	/
Cc1cnc(-n2ncc(C(=O)N(C)CC3CCCN(C)C3)c2C2CC2)nc1-c1cccs1 (stereo unspecified)	/	/	-6%	/	0%	/	/	/
CC(=O)C1=C(C)NC(SCC(=O)c2ccccc2)=C(C#N)C1CC(C)C (stereo unspecified)	1%	-15%	16µM*	-26%	?	-3%	?	40µM*
O=C1C=CC2=C3c4cc(O)c(O)cc4CC3(O)COC2=C1O (stereo unspecified)	?	?	?	27µM*	16µM*!	/	7.1µM*	4µM*
O=C(COC(=O)CCc1nc2ccccc2c(=O)[nH]1)Nc1ccccc1	-11%	7%	-1%	-15%	0%	1%	/	/
Cc1c(C(=O)Nc2cccc(F)c2)oc2c1-c1nn(Cc3c(F)cccc3Cl)cc1CC2	4%	-5%	?	/	?	-10%	/	/
CCCN(C(=O)C1CC(=O)N(c2ccccc2C(C)CC)C1)C1CCS(=O)(=O)C1 (stereo unspecified)	-2%	-11%	-6%	2%	-8%	0%	/	/
CN1/C(=C\C(=O)c2cccnc2)C(C)(C)c2ccccc21	-2%	-16%	?	3%	-64%	10%	/	/
Cc1ccc(/C=C/C(=O)NC2CCCCCCC2)o1	8%	?	3.7µM*	24µM*	2.6µM*	?	?	?
COc1cccc(-c2nn(-c3ccccc3)cc2CN(C)C(C)c2ccon2)c1 (stereo unspecified)	-10%	-6%	?	-2%	?	0%	/	/
CCOC(=O)c1nnn(C(CC)C(=O)Nc2ccc(F)cc2)c1C(=O)OCC (stereo unspecified)	2%	-28%	-13%	/	-8%	-5%	/	/
N#Cc1cc(-c2ccccc2)nn1-c1ccccc1	/	?	21µM*	6µM*	?	?	2.5µM*	3.2µM*
O=C(NC(=S)NNC(=O)c1ccccc1[N+](=O)[O-])c1ccc(Br)cc1	6%	-22%	-24%	?	-1%	-13%	?	?
CN(C)c1ccc(/C=C/c2ccc3c4ccccc4ccc3[n+]2-c2ccccc2)cc1	15%	46%	0.16µM*	-15%	0.21µM*	-6%	32µM*	7%
Cc1ccc(S(=O)(=O)N2CCN(c3ccnc4cc(Cl)ccc34)CC2)cc1C	1%	-18%	?	2%	?	-23%	/	/
Cn1c(=S)[nH]c2scc(-c3cccs3)c2c1=O	7%	-23%	?	?	-14%	-16%	11µM*	14µM*
SMILES	TDP1 inh	VDR inhibitor	TDP1 cell noCPT	PLK1 PBD inh	TDP1 cell CPT	KAT2A inh	TbPYK confirm	TbPYK ADP-Glo
Cc1ccc(O)c(N=Nc2ccccc2)n1	17%[56.1 µM]	0%	16µM*	-8%	2.9µM*	-9%	10µM*	15%
CN(C)c1ccc(/C=C/c2ccc3ccccc3[n+]2C)cc1	3%	20%	0.13µM*	11%	0.16µM*	-7%	?	2%
COc1ccc(OCc2nc3ccccc3n2Cc2ccccc2Cl)cc1	/	-10%	?	/	?	-5%	/	/
Cc1ccc(S(=O)(=O)/N=C(\N)Nc2nc(C)c3cc(C)ccc3n2)cc1	4%	5%	?	-4%	?	-1%	/	/
O=C(COc1cccc(C(F)(F)F)c1)N1CCN(c2ccc(O)cc2)CC1	-3%	8%	?	-2%	?	4%	8.9µM*	?
CCOCCCn1c(=N)c(C(=O)NCc2ccco2)cc2c(=O)n3ccccc3nc21	/	8%	-17%	/	-2%	-5%	/	/
CCOC(=O)c1ccc(/[N+]([O-])=C/c2ccccc2)cc1	5%	?	?	21µM*	13µM*	-2%	-26%	-11%
Cc1ccc(C)c(N(CC(=O)NC2CCCCC2)C(=O)c2csnn2)c1	1%	-17%	-21%	3%	5%	1%	/	/
COC(=O)C(Cc1ccc(O)cc1)NC(=O)C(C)NC(=O)c1ccc(C(C)(C)C)cc1 (stereo unspecified)	0%	-14%	?	-14%	-10%	0%	/	/
N#CC1=C2SCN(Cc3ccccc3)CN2C(=O)CC1c1ccc2c(c1)OCO2 (stereo unspecified)	-2%	50µM*	?	19µM*	?	-26%	?	?
Cn1cccc1C(=O)N1CCC2(CC1)CCN(c1ccccc1)CC2	/	-7%	?	/	?	-1%	/	/
Cc1ccc(S(=O)(=O)Oc2ccc(/C=C3/N=C(c4ccccc4)OC3=O)cc2)cc1	2%	?	?	-16%	?	-4%	/	/
CNc1nc(-c2ccc3c(c2)CCN3S(=O)(=O)c2ccccc2)c(C)s1	5%	?	?	?	?	-10%	/	/
Cc1ccc(/C=C/C(=O)NCc2ccc(S(N)(=O)=O)cc2)o1	0%	89µM*	10%	27µM*	5%	?	6.3µM*	1.6µM*

High-throughput results: PubChem BioAssay, National Center for Advancing Translational Sciences (NCATS)
